Laboratory results taken from PubChem BioAssay AID977606 (Broad Institute, 2014).
Out of some 1,500 compounds screened, about 430 (29%) were called active. No rule for the calls is given here. Not all results are given here. Results with a measured potency or affinity are listed apart.

Assay: insulin secretion activators without glucose, dose response, counter-screen for glucose-dependent insulin secretion activators, cell-based, INS-1E, Gaussia luciferase, luminescence, cherry-pick (AID 977606)
Details: INS-1E Gaussia luciferase insulin secretion, no glucose, 100% = twice neutral-control luminescence; series mostly up to 35 µM

Structure (SMILES) | outcome
Cc1cc(C)n2ncc(-c3cccc(Br)c3)c2n1 | inactive
CCN(CC)C(=O)Cn1c(=O)oc2ccccc21 | inactive
COC(=O)N1CCCCC1c1cc(C(=O)NCc2ccc(Cl)c(Cl)c2)no1 (stereo not drawn) | inactive
c1ccc2c(N3CCCCC3)nc(N3CCCC3)nc2c1 | inactive
CCOC(=O)c1nc(-c2ccccc2)oc1N(C)C | inactive
CCOC(=O)c1sc2nc(C)[nH]c(=O)c2c1C | inactive
COc1ccc(Cc2nnc(-c3ccccc3)o2)cc1 | inactive
CCCc1nc2n[nH]c(N)c2c2c1COC(C)(C)C2 | inactive
O=C(COc1nncc2ccccc12)NCC(F)(F)F | inactive
O=C(c1cccc(F)c1)N1CCCc2ccccc21 | inactive
CCOc1ccc(CCNC(=O)COc2cccc(-n3cnnn3)c2)cc1OCC | inactive
COc1ccc(-c2ccc(=O)n(CC(=O)NC3CCc4ccccc43)n2)cc1OC (stereo not drawn) | inactive
COCc1ccc(C(=O)NC2CCSc3ccccc32)cc1 (stereo not drawn) | inactive
CCOc1ncccc1C(=O)Nc1ncc(C)s1 | inactive
CCOc1ccc(C(=O)NCC(=O)OCCN2C(=O)c3ccccc3C2=O)cc1OCC | inactive
Cc1cc(NCc2ccccn2)nc2ccccc12 | inactive
O=C(O)CCCC(=O)N1CCN(c2nc(-c3ccccc3)c3ccccc3n2)CC1 | inactive
C/C=C1\COC(C(=O)NCc2ccccc2)(C(F)(F)F)C=C1C=C1CCCCC1 (stereo not drawn) | inactive
CC1=NS(=O)(=O)NC(C)(C)C1 | inactive
COc1ccc(C2=Nn3c(nnc3-c3ccccc3OC)SC2)cc1OC1CCOC1 (stereo not drawn) | inactive
Cc1ccc2nc(N/N=C/c3ccccc3C#N)nc(-c3ccccc3)c2c1 | inactive
Cc1ccc2nc(Cl)nc(-c3ccccc3)c2c1 | inactive
CCOc1ccc(CCNC(=O)CCNC(=O)c2ccco2)cc1OCC | inactive
COc1ccc(CCNC(=O)CCc2ccccc2)cc1OC | inactive
COc1ccc(CCNC(=O)CCc2ccccc2O)cc1OC | inactive

Structure (SMILES) | outcome
N=c1n(CCN2CCCCC2)c2ccccc2n1CC(O)COc1ccccc1 (stereo not drawn) | inactive
Clc1cc(NC2CCCCC2)ncn1 | inactive
COc1cccc(-c2cc(C(F)(F)F)nc(-n3cncn3)n2)c1 | inactive
CN(C)S(=O)(=O)c1cccc(-c2csc(N/N=C/c3ccco3)n2)c1 | inactive
COc1ccc(CNC(=O)CCn2c(=O)oc3ccccc32)c(OC)c1 | inactive
Cc1cc(=O)n(Cc2ccccc2)c2ccccc12 | inactive
CC1(c2ccc(OC(F)F)cc2)NC(=O)N(CC(=O)Nc2cccc(S(N)(=O)=O)c2)C1=O (stereo not drawn) | inactive
CCCn1nc(C(=O)NC2CCCC2)c2ccccc2c1=O | inactive
O=c1[nH]nc(-c2ccccc2)c2ccccc12 | inactive
COc1ccc(CCN(C)C(=O)COc2cccc(-n3cnnn3)c2)cc1OC | inactive
CNc1nc(OCC#N)nc(N2CCCCC2)n1 | inactive
Cc1ccc(-n2nnnc2SCc2ccc(C(=O)O)cc2)cc1C | inactive
C=CCNC(=S)Nc1ccc2cn[nH]c2c1 | inactive
O=S(=O)(N1CCOCC1)n1c(Cc2ccccc2)nc2ccccc21 | inactive
O=C(Nc1ccc(F)cc1)N1CCCCN2[C@@H](CO)[C@@H](c3ccc(C#Cc4ccccc4)cc3)[C@@H]2C1 | inactive
CCN(CC(=O)Nc1ccccc1OC)C(=O)C1CCCC1 | inactive
COc1ccc(C2=Nn3c(nnc3-c3ccccc3OC)SC2)cc1OCC1CC1 | inactive
COc1ccc(C2=NN(C(=O)CCCC(=O)O)C(c3cccs3)C2)cc1OC (stereo not drawn) | inactive
O=c1[nH]nc(-c2cccs2)c2ccccc12 | inactive
CCCc1cc(=O)n2[nH]c(C)c(-c3ccc(Cl)cc3)c2n1 | inactive
CCN1CCN(c2ccc(S(=O)(=O)N3CCCCC3)cc2NC(=O)c2cc3ccccc3o2)CC1 | inactive
COc1ccc(NC(=O)c2csc(C)c2)cc1OC | inactive
CCNC(=O)C1(C)CCCN1C(=O)c1cc(OC)c(OC)c(OC)c1 (stereo not drawn) | inactive
COc1ccc(Nc2c3c(nc4ccccc24)CCC3)cc1 | inactive
O=C(O)COc1ccccc1-c1ccccc1 | inactive

Structure (SMILES) | outcome
COc1ccc(/C=N/NC(=O)CN(C2=NS(=O)(=O)c3ccccc32)c2ccccc2)cc1OC | inactive
CCN(c1ccccc1)c1nc(Cl)nc2c1cnn2C | inactive
COCCNC(=O)c1cc2c(c(-c3cccc(C#Cc4ccc(OC)c(OC)c4)c3)n1)[C@H](CCO)N(S(=O)C(C)(C)C)C2 (stereo partly drawn) | inactive
COc1ccc(C(=O)C2CCCN(C(=O)c3n[nH]c4c3CCCC4)C2)cc1OC (stereo not drawn) | inactive
Cn1c(=O)[nH]c(=O)c2c1nc(N1CCCCC1)n2C/C=N/Nc1ccc(C(=O)O)cc1 | inactive
Cc1cc(-c2ccc(S(=O)(=O)N3CCN(C)CC3)s2)on1 | inactive
Cc1cccc(C)c1NC(=O)NC1CCc2ccccc21 (stereo not drawn) | inactive
COC(=O)c1ccc(C)c(-n2c(=O)n(Cc3ccccc3)c(=O)c3[nH]cnc32)c1 | inactive
COC(=O)c1scc(C)c1NC(=O)CC1NCCNC1=O (stereo not drawn) | inactive
O=C(c1ccccc1)c1ccc2ccccc2n1 | inactive
COc1ccc(CCNC(=O)NS(=O)(=O)c2ccc(C)cc2)cc1OC | inactive
COc1cc2c(cc1OC)C(CSc1ccccc1C(=O)O)=NC(C)(C)C2 | inactive
Cc1cccc2[nH]c3c(N4CC=C(c5ccc(F)cc5)CC4)ncnc3c12 | inactive
COc1cc(C)c(C)cc1S(=O)(=O)N1CCCCC1c1cccnc1 (stereo not drawn) | inactive
C[C@@H]1CC2=C(C(=O)OC(C)(C)O2)[C@H](c2ccc(F)cc2)O1 | inactive
CCCCn1c(=O)n(C)c(=O)c2c3c(sc21)COC(C)(C)C3 | inactive
CCOC(=O)c1csc(-c2ccc(OC)c(OC)c2)n1 | inactive
COc1ccc(-c2cc(C(=O)N3CCCCCC3)no2)cc1OC | inactive
C[C@@H]1CN([C@H](C)CO)C(=O)CCCn2cc(nn2)CO[C@H]1CN(C)S(=O)(=O)c1cccs1 | inactive
CCOc1cc(C(=O)N(C)CC(=O)Nc2cccc3ccccc23)ccc1OC | inactive
CCOc1ccc(-c2noc(CCC(=O)NC)n2)cc1OCC | inactive
COc1cc2c(cc1OC)-c1cc(Nc3ccccc3C)nc(=O)n1CC2 | inactive
CCOc1ccc(CCNC(=O)COC(=O)c2ccc(C)s2)cc1OCC | inactive
